From PubChem BioAssay (NCI)
The panel holds about 83,000 compounds, 20% with a hit somewhere; the sample as a whole holds those more often.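 Assay: single dose, 48 h. Readout: percent growth (0 = no net growth; negative = cell death). Active: <10.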 Active and inactive are the calls of the source.

Legend:
Experiment in all cases: NCI-60 one-dose screen, 48 h (100 = growth as untreated, 0 = no growth, -100 = all killed)
Conditions in all cases: 10 µM
NCI-H23 lung = tested on: NCI-H23 lung
NCI-H226 lung = tested on: NCI-H226 lung
NCI-H322M lung = tested on: NCI-H322M lung
HOP-62 NSCLC = tested on: HOP-62 NSCLC
NCI-H460 lung = tested on: NCI-H460 lung
HOP-92 NSCLC = tested on: HOP-92 NSCLC
NCI-H522 lung = tested on: NCI-H522 lung
A549/ATCC NSCLC = tested on: A549/ATCC NSCLC
786-0 renal = tested on: 786-0 renal
COLO 205 colon = tested on: COLO 205 colon

Measured: growth

COc1ccc(-c2nc(-c3ccccc3)c(-c3ccccc3)[nH]2)cc1OC1CCCC1
inactive: NCI-H23 lung 73.1% | NCI-H226 lung 88.9% | NCI-H322M lung 66% | HOP-62 NSCLC 113% | NCI-H460 lung 61.4% | HOP-92 NSCLC 12.6% | NCI-H522 lung 36.1% | A549/ATCC NSCLC 61.8% | 786-0 renal 78.6% | COLO 205 colon 86.3%

Brc1ccc(-c2cn3ccnc3c(-c3ccc(Br)cc3)n2)cc1
inactive: NCI-H23 lung 59.8% | NCI-H226 lung 70.6% | NCI-H322M lung 86.7% | HOP-62 NSCLC 33.2% | NCI-H460 lung 16.8% | HOP-92 NSCLC 55.8% | A549/ATCC NSCLC 31.9% | 786-0 renal 57.8%
active: NCI-H522 lung -14.9% | COLO 205 colon 7.83%

COc1cc(-c2cc(-c3ccc(C)cc3)nc3nc(N)[nH]c(=O)c23)ccc1Oc1ccnc2cc(Cl)ccc12
inactive: NCI-H23 lung 107% | NCI-H226 lung 73.3% | NCI-H322M lung 80.6% | HOP-62 NSCLC 98.4% | NCI-H460 lung 96% | HOP-92 NSCLC 70.4% | NCI-H522 lung 92.5% | A549/ATCC NSCLC 78.7% | 786-0 renal 98.1% | COLO 205 colon 107%

Cc1cc(Nc2cccc(F)c2)nc(NCc2ccccc2)n1
active: NCI-H23 lung -2.43% | NCI-H460 lung 6.63% | HOP-92 NSCLC -2.56% | NCI-H522 lung 6.89% | COLO 205 colon 8.24%
inactive: NCI-H226 lung 40.4% | NCI-H322M lung 63.2% | HOP-62 NSCLC 70.5% | A549/ATCC NSCLC 16.2% | 786-0 renal 45.7%

COc1ccc2nc(/C=C/c3ccc(N(C)C)cc3)sc2c1
inactive: NCI-H23 lung 89.5% | NCI-H226 lung 99.5% | NCI-H322M lung 99.6% | HOP-62 NSCLC 108% | NCI-H460 lung 110% | HOP-92 NSCLC 93.3% | NCI-H522 lung 90.6% | A549/ATCC NSCLC 105% | 786-0 renal 93% | COLO 205 colon 145%

O=C(/C=C/c1ccc(Cl)cc1)c1ccc(Br)cc1
inactive: NCI-H23 lung 94.6% | NCI-H226 lung 108% | NCI-H322M lung 91.2% | HOP-62 NSCLC 97.2% | NCI-H460 lung 109% | HOP-92 NSCLC 111% | NCI-H522 lung 82.6% | A549/ATCC NSCLC 102% | 786-0 renal 81.1% | COLO 205 colon 110%

Cc1ccc([P+](Cc2ccccc2)(c2ccccc2)c2ccccc2)cc1
active: HOP-92 NSCLC -25.3% | NCI-H522 lung -21.6% | COLO 205 colon -68.9%
inactive: NCI-H23 lung 12.4% | NCI-H226 lung 28.3% | NCI-H322M lung 16.2% | HOP-62 NSCLC 23.7% | NCI-H460 lung 12.4% | A549/ATCC NSCLC 18.1% | 786-0 renal 21.3%

COC(=O)C1(C(=O)OC)C2C(=O)C3C(C21)C3(C(=O)OC(C)(C)C)C(=O)OC(C)(C)C (stereo not given)
inactive: NCI-H23 lung 107% | NCI-H226 lung 89.5% | NCI-H322M lung 108% | HOP-62 NSCLC 99.9% | NCI-H460 lung 113% | HOP-92 NSCLC 97.8% | NCI-H522 lung 111% | A549/ATCC NSCLC 109% | 786-0 renal 102% | COLO 205 colon 115%

CS(=O)(=O)Nc1ccc(OCc2nnc(-c3ccc(Cl)cc3)o2)c(F)c1
inactive: NCI-H23 lung 93.6% | NCI-H226 lung 86.2% | NCI-H322M lung 109% | HOP-62 NSCLC 87.2% | NCI-H460 lung 98.9% | HOP-92 NSCLC 88.3% | NCI-H522 lung 94.8% | A549/ATCC NSCLC 90.2% | 786-0 renal 89.4% | COLO 205 colon 110%

NC1CCC(Nc2nc(NCc3cc(Cl)ccc3O)c3ncn(C4CCCC4)c3n2)CC1 (stereo not given)
inactive: NCI-H322M lung 10.9%
active: NCI-H23 lung -49.1% | NCI-H226 lung -6.72% | HOP-62 NSCLC -18% | NCI-H460 lung 0.39% | HOP-92 NSCLC -18.1% | NCI-H522 lung -50.2% | A549/ATCC NSCLC -4.99% | 786-0 renal -11.3% | COLO 205 colon -63.1%

COc1ccc(-c2cc(/C=C3\C(=O)Nc4cc(Cl)ccc43)[nH]n2)cc1
inactive: NCI-H23 lung 54.1% | NCI-H226 lung 56.1% | NCI-H322M lung 81.9% | HOP-62 NSCLC 45.4% | NCI-H460 lung 22% | HOP-92 NSCLC 51.7% | A549/ATCC NSCLC 44% | 786-0 renal 52.1% | COLO 205 colon 19.4%
active: NCI-H522 lung -14.9%

N#Cc1ncc(-c2cc(F)ccc2F)c(NC2CCCCCC2)n1
inactive: NCI-H23 lung 89.9% | NCI-H226 lung 92.6% | NCI-H322M lung 73.6% | HOP-62 NSCLC 65.9% | NCI-H460 lung 48.5% | HOP-92 NSCLC 65.2% | NCI-H522 lung 68% | A549/ATCC NSCLC 78% | 786-0 renal 97.6% | COLO 205 colon 100%

CCCCOCCOCCOCc1cc2c(cc1Br)OCO2
inactive: NCI-H23 lung 99.3% | NCI-H226 lung 97.4% | NCI-H322M lung 91.8% | HOP-62 NSCLC 92.7% | NCI-H460 lung 111% | HOP-92 NSCLC 85% | NCI-H522 lung 80.4% | A549/ATCC NSCLC 91.2% | 786-0 renal 100% | COLO 205 colon 107%

Cc1ccc2nc(-c3ccc(OCC(=O)N=Nc4c(O)[nH]c5ccccc45)cc3)[nH]c2c1
active: NCI-H460 lung -13.4%
inactive: NCI-H23 lung 94.9% | NCI-H226 lung 92.6% | NCI-H322M lung 91.3% | HOP-62 NSCLC 104% | HOP-92 NSCLC 81.9% | NCI-H522 lung 79.4% | A549/ATCC NSCLC 79.2% | 786-0 renal 36.1% | COLO 205 colon 58.4%
